What all share (assay): PBM; 200 nM protein, PBS
Settings in all cases: dsDNA, one strand shown

In test [1] the target is HESX1 (Homo sapiens, UniProt Q9UBX0 95-180, R165K).
Test [2] concerns the target ALX4 (Homo sapiens, UniProt Q9H161 200-286).
Test [3] deals with T1, PAX4 (Homo sapiens, UniProt O43316 9-242, R200K).
T1 sequence: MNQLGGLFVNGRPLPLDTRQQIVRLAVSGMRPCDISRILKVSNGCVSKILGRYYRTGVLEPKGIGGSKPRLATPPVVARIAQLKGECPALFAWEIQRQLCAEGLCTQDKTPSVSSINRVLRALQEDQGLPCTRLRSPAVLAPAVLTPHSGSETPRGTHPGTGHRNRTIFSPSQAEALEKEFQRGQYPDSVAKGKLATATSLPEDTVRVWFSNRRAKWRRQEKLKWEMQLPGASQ

Test [4] deals with PRRX1 (Homo sapiens, UniProt P54821 80-166, F113S).
Sequence of PRRX1 (Homo sapiens, UniProt P54821 80-166, F113S) (P54821 80-166 F113S): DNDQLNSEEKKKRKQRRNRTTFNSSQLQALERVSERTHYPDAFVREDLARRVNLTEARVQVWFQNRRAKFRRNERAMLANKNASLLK
Test [5] addresses T2, PAX4 (Homo sapiens, UniProt O43316 9-242).
T2 sequence: T1 sequence with K192R

The target in test [6] is ALX4 (Homo sapiens, UniProt Q9H161 200-286, Q225E).
Sequence of ALX4 (Homo sapiens, UniProt Q9H161 200-286, Q225E) (Q9H161 200-286 Q225E): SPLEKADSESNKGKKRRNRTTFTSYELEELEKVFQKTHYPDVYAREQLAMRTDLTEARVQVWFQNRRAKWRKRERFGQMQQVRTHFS
Test [7] has as its target HESX1 (Homo sapiens, UniProt Q9UBX0 95-180).
Test [8] has as its target MSX2 (Homo sapiens, UniProt P35548 130-214, R199I).
For test [9], the target named is ALX1 (Homo sapiens, UniProt Q15699 118-204, L144V).
Sequence of ALX1 (Homo sapiens, UniProt Q15699 118-204, L144V) (Q15699 118-204 L144V): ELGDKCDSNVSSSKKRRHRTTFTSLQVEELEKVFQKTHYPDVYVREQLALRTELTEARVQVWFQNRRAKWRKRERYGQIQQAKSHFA
The target of test [10] is ALX3 (Homo sapiens, UniProt O95076 139-225, N203Q).
Sequence of ALX3 (Homo sapiens, UniProt O95076 139-225, N203Q) (O95076 139-225 N203Q): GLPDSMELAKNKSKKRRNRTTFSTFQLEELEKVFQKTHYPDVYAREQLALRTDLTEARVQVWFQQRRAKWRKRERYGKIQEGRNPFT
The target of test [11] is T3, PAX4 (Homo sapiens, UniProt O43316 9-242, R200Q).
T3 sequence: T1 sequence with K192Q

The target of test [12] is ALX1 (Homo sapiens, UniProt Q15699 118-204, L144R).
Sequence of ALX1 (Homo sapiens, UniProt Q15699 118-204, L144R) (Q15699 118-204 L144R): as the sequence (Q15699 118-204 L144V) above, with V27R counted along it
In test [13] the target is T4, PAX4 (Homo sapiens, UniProt O43316 9-242, F177V).
T4 sequence: T1 sequence with F169V, K192R

Test [14] has as its target MSX2 (Homo sapiens, UniProt P35548 130-214).
For test [15], the target named is ALX3 (Homo sapiens, UniProt O95076 139-225).
Sequence of ALX3 (Homo sapiens, UniProt O95076 139-225) (O95076 139-225): as the sequence (O95076 139-225 N203Q) above, with Q65N counted along it
For test [16], the target named is T5, PAX4 (Homo sapiens, UniProt O43316 9-242, F177Y).
T5 sequence: T1 sequence with F169Y, K192R

Test [17] addresses PROP1 (Homo sapiens, UniProt O75360 56-141).
Test [18] deals with HESX1 (Homo sapiens, UniProt Q9UBX0 95-180, R109Q).
Sequence of HESX1 (Homo sapiens, UniProt Q9UBX0 95-180, R109Q) (Q9UBX0 95-180 R109Q): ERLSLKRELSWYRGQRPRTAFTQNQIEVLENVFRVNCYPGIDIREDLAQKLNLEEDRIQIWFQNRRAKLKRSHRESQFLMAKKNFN
Test [19] deals with PROP1 (Homo sapiens, UniProt O75360 56-141, R99H).
Sequence of PROP1 (Homo sapiens, UniProt O75360 56-141, R99H) (O75360 56-141 R99H): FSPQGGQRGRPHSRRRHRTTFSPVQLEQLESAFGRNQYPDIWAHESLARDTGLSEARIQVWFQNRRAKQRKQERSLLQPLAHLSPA
Test [20] has as its target ALX3 (Homo sapiens, UniProt O95076 139-225, L168Q).
Test [21] deals with HESX1 (Homo sapiens, UniProt Q9UBX0 95-180, P111T).
Sequence of HESX1 (Homo sapiens, UniProt Q9UBX0 95-180, P111T) (Q9UBX0 95-180 P111T): as the sequence (Q9UBX0 95-180 R109Q) above, with Q15R, P17T counted along it
Test [22] has as its target ALX3 (Homo sapiens, UniProt O95076 139-225, L168V).
The target in test [23] is PROP1 (Homo sapiens, UniProt O75360 56-141, F88S).
Sequence of PROP1 (Homo sapiens, UniProt O75360 56-141, F88S) (O75360 56-141 F88S): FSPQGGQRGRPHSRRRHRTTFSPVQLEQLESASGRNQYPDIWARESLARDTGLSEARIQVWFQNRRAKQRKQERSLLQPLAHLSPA
In test [24] the target is MSX2 (Homo sapiens, UniProt P35548 130-214, F161Y).
Sequence of MSX2 (Homo sapiens, UniProt P35548 130-214, F161Y) (P35548 130-214 F161Y): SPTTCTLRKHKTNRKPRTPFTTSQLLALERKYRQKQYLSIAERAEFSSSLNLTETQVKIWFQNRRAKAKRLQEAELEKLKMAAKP
For test [25], the target named is HESX1 (Homo sapiens, UniProt Q9UBX0 95-180, F115L).
Sequence of HESX1 (Homo sapiens, UniProt Q9UBX0 95-180, F115L) (Q9UBX0 95-180 F115L): as the sequence (Q9UBX0 95-180 R109Q) above, with Q15R, F21L counted along it
For test [26], the target named is T6, PAX4 (Homo sapiens, UniProt O43316 9-242, R227W).
T6 sequence: T1 sequence with K192R, R219W

The target of test [27] is ALX1 (Homo sapiens, UniProt Q15699 118-204).
Sequence of ALX1 (Homo sapiens, UniProt Q15699 118-204) (Q15699 118-204): as the sequence (Q15699 118-204 L144V) above, with V27L counted along it
Test [28] concerns the target ALX3 (Homo sapiens, UniProt O95076 139-225, N203S).
Test [29] deals with PRRX1 (Homo sapiens, UniProt P54821 80-166).
Sequence of PRRX1 (Homo sapiens, UniProt P54821 80-166) (P54821 80-166): as the sequence (P54821 80-166 F113S) above, with S34F counted along it
Test [30] has as its target HOXA7 (Homo sapiens, UniProt P31268 116-202).
Test [31] addresses HOXA7 (Homo sapiens, UniProt P31268 116-202, W177C).
For test [32], the target named is T7, NKX2-6 (Homo sapiens, UniProt A6NCS4 118-204, R150C).
T7 sequence: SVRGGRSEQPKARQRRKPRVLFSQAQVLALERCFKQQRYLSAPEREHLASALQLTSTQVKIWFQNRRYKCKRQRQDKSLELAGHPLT

Test [33] deals with HOXB6 (Homo sapiens, UniProt P17509 132-218, K202E).
Sequence of HOXB6 (Homo sapiens, UniProt P17509 132-218, K202E) (P17509 132-218 K202E): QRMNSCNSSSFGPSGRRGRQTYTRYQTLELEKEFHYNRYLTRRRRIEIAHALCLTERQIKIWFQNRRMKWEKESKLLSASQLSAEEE
Test [34] deals with HOXA2 (Homo sapiens, UniProt O43364 129-215, R185T).
Sequence of HOXA2 (Homo sapiens, UniProt O43364 129-215, R185T) (O43364 129-215 R185T): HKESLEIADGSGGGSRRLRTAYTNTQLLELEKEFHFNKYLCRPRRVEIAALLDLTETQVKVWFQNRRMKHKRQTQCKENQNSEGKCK
The target in test [35] is HOXA2 (Homo sapiens, UniProt O43364 129-215, R185K).
Sequence of HOXA2 (Homo sapiens, UniProt O43364 129-215, R185K) (O43364 129-215 R185K): as the sequence (O43364 129-215 R185T) above, with T57K counted along it
Test [36] deals with HOXA2 (Homo sapiens, UniProt O43364 129-215, Y150S).
Sequence of HOXA2 (Homo sapiens, UniProt O43364 129-215, Y150S) (O43364 129-215 Y150S): as the sequence (O43364 129-215 R185T) above, with Y22S, T57R counted along it
Test [37] deals with HOXA2 (Homo sapiens, UniProt O43364 129-215).
Sequence of HOXA2 (Homo sapiens, UniProt O43364 129-215) (O43364 129-215): as the sequence (O43364 129-215 R185T) above, with T57R counted along it
In test [38] the target is HOXB6 (Homo sapiens, UniProt P17509 132-218).
Sequence of HOXB6 (Homo sapiens, UniProt P17509 132-218) (P17509 132-218): as the sequence (P17509 132-218 K202E) above, with E71K counted along it

Changes are numbered by the printed parent chain.

Sequence of HESX1 (Homo sapiens, UniProt Q9UBX0 95-180) (Q9UBX0 95-180): as the sequence (Q9UBX0 95-180 R109Q) above, with Q15R counted along it
Sequence of HESX1 (Homo sapiens, UniProt Q9UBX0 95-180, R165K) (Q9UBX0 95-180 R165K): as the sequence (Q9UBX0 95-180 R109Q) above, with Q15R, R71K counted along it
Sequence of ALX4 (Homo sapiens, UniProt Q9H161 200-286) (Q9H161 200-286): as the sequence (Q9H161 200-286 Q225E) above, with E26Q counted along it
Sequence of MSX2 (Homo sapiens, UniProt P35548 130-214) (P35548 130-214): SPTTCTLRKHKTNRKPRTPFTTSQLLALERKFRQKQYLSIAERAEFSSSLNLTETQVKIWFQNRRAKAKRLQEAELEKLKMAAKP
Sequence of MSX2 (Homo sapiens, UniProt P35548 130-214, R199I) (P35548 130-214 R199I): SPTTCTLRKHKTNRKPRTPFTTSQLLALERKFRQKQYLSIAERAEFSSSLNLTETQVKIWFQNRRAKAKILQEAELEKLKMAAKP
Sequence of ALX3 (Homo sapiens, UniProt O95076 139-225, L168V) (O95076 139-225 L168V): as the sequence (O95076 139-225 N203Q) above, with L30V, Q65N counted along it
Sequence of HOXA7 (Homo sapiens, UniProt P31268 116-202, W177C) (P31268 116-202 W177C): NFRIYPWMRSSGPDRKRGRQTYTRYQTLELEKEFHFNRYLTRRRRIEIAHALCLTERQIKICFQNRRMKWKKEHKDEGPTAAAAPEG
Sequence of ALX3 (Homo sapiens, UniProt O95076 139-225, L168Q) (O95076 139-225 L168Q): as the sequence (O95076 139-225 N203Q) above, with L30Q, Q65N counted along it
Sequence of ALX3 (Homo sapiens, UniProt O95076 139-225, N203S) (O95076 139-225 N203S): as the sequence (O95076 139-225 N203Q) above, with Q65S counted along it
Sequence of PROP1 (Homo sapiens, UniProt O75360 56-141) (O75360 56-141): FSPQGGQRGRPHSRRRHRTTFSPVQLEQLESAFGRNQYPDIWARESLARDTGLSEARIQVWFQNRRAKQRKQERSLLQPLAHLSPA
Sequence of HOXA7 (Homo sapiens, UniProt P31268 116-202) (P31268 116-202): as the sequence (P31268 116-202 W177C) above, with C62W counted along it

Take AATTATCT: the binding signal was 11.8 upbm affinity estimate (log intensity, higher = more binding, comparable within an allelic series) in test [1]; 13.6 upbm affinity estimate (log intensity, higher = more binding, comparable within an allelic series) in [2]; 11.7 upbm affinity estimate (log intensity, higher = more binding, comparable within an allelic series) in test [3]; 11.2 upbm affinity estimate (log intensity, higher = more binding, comparable within an allelic series) in [4]; 12.2 upbm affinity estimate (log intensity, higher = more binding, comparable within an allelic series) in test [5]; 12.7 upbm affinity estimate (log intensity, higher = more binding, comparable within an allelic series) in test [6]. The binding signal was 11.8 upbm affinity estimate (log intensity, higher = more binding, comparable within an allelic series) in [7]; 12.3 upbm affinity estimate (log intensity, higher = more binding, comparable within an allelic series) in test [8]; 11.6 upbm affinity estimate (log intensity, higher = more binding, comparable within an allelic series) in [9]; 8.49 upbm affinity estimate (log intensity, higher = more binding, comparable within an allelic series) in test [10]; 11.9 upbm affinity estimate (log intensity, higher = more binding, comparable within an allelic series) in [11]; 11.3 upbm affinity estimate (log intensity, higher = more binding, comparable within an allelic series) in test [12]. For the same sequence, the binding signal is 10.5 upbm affinity estimate (log intensity, higher = more binding, comparable within an allelic series) in [13]; 13.5 upbm affinity estimate (log intensity, higher = more binding, comparable within an allelic series) in test [14]; 12.4 upbm affinity estimate (log intensity, higher = more binding, comparable within an allelic series) in test [15]; 11 upbm affinity estimate (log intensity, higher = more binding, comparable within an allelic series) in test [16]; 11.1 upbm affinity estimate (log intensity, higher = more binding, comparable within an allelic series) in test [17]; 8.47 upbm affinity estimate (log intensity, higher = more binding, comparable within an allelic series) in test [18]. For the same sequence, the binding signal in test [19] is 10.8 upbm affinity estimate (log intensity, higher = more binding, comparable within an allelic series); in test [20], 10.3 upbm affinity estimate (log intensity, higher = more binding, comparable within an allelic series); in test [21], 10.2 upbm affinity estimate (log intensity, higher = more binding, comparable within an allelic series); in [22], 9.85 upbm affinity estimate (log intensity, higher = more binding, comparable within an allelic series); in test [23], 7.79 upbm affinity estimate (log intensity, higher = more binding, comparable within an allelic series); in test [24], 13 upbm affinity estimate (log intensity, higher = more binding, comparable within an allelic series). Moreover, the binding signal in [25] is 7.77 upbm affinity estimate (log intensity, higher = more binding, comparable within an allelic series); in [26], 10.9 upbm affinity estimate (log intensity, higher = more binding, comparable within an allelic series); in [27], 12.1 upbm affinity estimate (log intensity, higher = more binding, comparable within an allelic series); in [28], 8.6 upbm affinity estimate (log intensity, higher = more binding, comparable within an allelic series); in [29] it was 13.2 upbm affinity estimate (log intensity, higher = more binding, comparable within an allelic series).
On to CAATAATG, for which the binding signal was 8.97 upbm affinity estimate (log intensity, higher = more binding, comparable within an allelic series) in test [1] and 9.26 upbm affinity estimate (log intensity, higher = more binding, comparable within an allelic series) in [7].
Regarding AAGCTGGC, the binding signal in [1] is 6.31 upbm affinity estimate (log intensity, higher = more binding, comparable within an allelic series); in [30] it was 8.32 upbm affinity estimate (log intensity, higher = more binding, comparable within an allelic series); in [7], 6.21 upbm affinity estimate (log intensity, higher = more binding, comparable within an allelic series); in test [18] it was 6.45 upbm affinity estimate (log intensity, higher = more binding, comparable within an allelic series); in test [21], 6.39 upbm affinity estimate (log intensity, higher = more binding, comparable within an allelic series); in test [25] it was 6.51 upbm affinity estimate (log intensity, higher = more binding, comparable within an allelic series). Also, the binding signal in test [31] was 8.3 upbm affinity estimate (log intensity, higher = more binding, comparable within an allelic series).
Regarding AGAGGCAC, the binding signal was 6.29 upbm affinity estimate (log intensity, higher = more binding, comparable within an allelic series) in test [1]; 8.1 upbm affinity estimate (log intensity, higher = more binding, comparable within an allelic series) in [2]; 8.02 upbm affinity estimate (log intensity, higher = more binding, comparable within an allelic series) in test [6]; 6.48 upbm affinity estimate (log intensity, higher = more binding, comparable within an allelic series) in test [7]; 6.44 upbm affinity estimate (log intensity, higher = more binding, comparable within an allelic series) in [18]; 6.5 upbm affinity estimate (log intensity, higher = more binding, comparable within an allelic series) in test [21]. Moreover, the binding signal in [25] was 6.64 upbm affinity estimate (log intensity, higher = more binding, comparable within an allelic series).
With CACGGCTG, the binding signal in test [1] was 6.44 upbm affinity estimate (log intensity, higher = more binding, comparable within an allelic series); in test [2] it was 7.95 upbm affinity estimate (log intensity, higher = more binding, comparable within an allelic series); in test [6], 7.97 upbm affinity estimate (log intensity, higher = more binding, comparable within an allelic series); in [7] it was 6.33 upbm affinity estimate (log intensity, higher = more binding, comparable within an allelic series); in test [32], 9.52 upbm affinity estimate (log intensity, higher = more binding, comparable within an allelic series); in [9] it was 6.21 upbm affinity estimate (log intensity, higher = more binding, comparable within an allelic series). Moreover, the binding signal in test [12] is 6.3 upbm affinity estimate (log intensity, higher = more binding, comparable within an allelic series); in test [18] it was 6.53 upbm affinity estimate (log intensity, higher = more binding, comparable within an allelic series); in test [21] it was 6.39 upbm affinity estimate (log intensity, higher = more binding, comparable within an allelic series); in test [25] it was 6.49 upbm affinity estimate (log intensity, higher = more binding, comparable within an allelic series); in [27], 6.11 upbm affinity estimate (log intensity, higher = more binding, comparable within an allelic series).
CAGGCCGG: the binding signal in test [1] is 6.44 upbm affinity estimate (log intensity, higher = more binding, comparable within an allelic series); in test [33], 8.91 upbm affinity estimate (log intensity, higher = more binding, comparable within an allelic series); in test [7], 6.33 upbm affinity estimate (log intensity, higher = more binding, comparable within an allelic series); in [34], 7.05 upbm affinity estimate (log intensity, higher = more binding, comparable within an allelic series); in test [35], 10.1 upbm affinity estimate (log intensity, higher = more binding, comparable within an allelic series); in test [18], 6.48 upbm affinity estimate (log intensity, higher = more binding, comparable within an allelic series). Further, the binding signal in test [21] is 6.33 upbm affinity estimate (log intensity, higher = more binding, comparable within an allelic series); in [25], 6.4 upbm affinity estimate (log intensity, higher = more binding, comparable within an allelic series); in [36] it was 10.3 upbm affinity estimate (log intensity, higher = more binding, comparable within an allelic series); in [37], 7.13 upbm affinity estimate (log intensity, higher = more binding, comparable within an allelic series); in test [38], 8.84 upbm affinity estimate (log intensity, higher = more binding, comparable within an allelic series).
Regarding GAACCCCC, the binding signal is 6.29 upbm affinity estimate (log intensity, higher = more binding, comparable within an allelic series) in test [1]; 6.26 upbm affinity estimate (log intensity, higher = more binding, comparable within an allelic series) in test [7]; 7.12 upbm affinity estimate (log intensity, higher = more binding, comparable within an allelic series) in test [34]; 9.43 upbm affinity estimate (log intensity, higher = more binding, comparable within an allelic series) in test [8]; 10 upbm affinity estimate (log intensity, higher = more binding, comparable within an allelic series) in test [35]; 9.41 upbm affinity estimate (log intensity, higher = more binding, comparable within an allelic series) in test [14]. For the same sequence, the binding signal in test [18] was 6.37 upbm affinity estimate (log intensity, higher = more binding, comparable within an allelic series); in test [21], 6.38 upbm affinity estimate (log intensity, higher = more binding, comparable within an allelic series); in [24], 9.53 upbm affinity estimate (log intensity, higher = more binding, comparable within an allelic series); in test [25] it was 6.35 upbm affinity estimate (log intensity, higher = more binding, comparable within an allelic series); in test [36], 10.3 upbm affinity estimate (log intensity, higher = more binding, comparable within an allelic series); in test [37] it was 7.05 upbm affinity estimate (log intensity, higher = more binding, comparable within an allelic series).

The record behind these values is PMC11006913.
